# Most compounds without a hit are left out; they make up all but 7.4% or so of the library.
# Rab9 prom act = qHTS Assay for Rab9 Promoter Activators; Huh7 Rab9 promoter-luciferase reporter, luminescence, 24 h; Potency, µM (doses to about 9.22 µM), usual class: activators; 2.8% of 320,000 active; AID 485297, 2010; note: nearly all actives have a fitted effect of over 60% in size
#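 Huh7 cells stably carrying Rab9 promoter–luciferase reporter, plated 1500 cells/well, compound added after 2 h and incubated 24 h at 37 °C; luciferase luminescence then read after 10 min with detection reagent.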
# SMN2 splice up = qHTS Assay for Enhancers of SMN2 Splice Variant Expression. HEK293 SMN2-luciferase splicing reporter, luminescence, 30-36 h. Potency, µM (titrated, usually from 46.1 µM), usual class: activators. 2.8% of 210,000 active. AID 1458, 2008; note: nearly all actives have a fitted effect of over 55% in size
#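 HEK293 cells carry an SMN2 […]–luciferase reporter in which exon 7 inclusion puts luciferase in frame. Cells were plated 10-12 h before compound addition, then incubated 30-36 h at 37C. ONE-Glo luminescence was read; sodium butyrate at 4.5 mM final served as control.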
# ELG1 genotox = qHTS screen for small molecules that induce genotoxicity in human embryonic kidney (HEK293T) cells expressing luciferase-tagged ELG1 | AID 504466, 2011 | Potency, µM (doses to about 46 µM), most hits filed as activators | HEK293T ELG1-luciferase reporter, luminescence, 16 h | 1.3% of 330,000 active; note: nearly all actives have a fitted effect of over 60% in size
#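 Cells (2,000/well) expressing the ELG1-luciferase fusion are dosed by pin tool and kept 16 hr at 37 °C, 5% CO2. Signal comes from ONE-Glo luciferase reagent after 30 min at room temperature.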
# NPC1 prom act = qHTS Assay for NPC1 Promoter Activators; Huh7 NPC1 promoter luciferase reporter, 24 h; Potency, µM (series often up to 9.22 µM), usual class: activators; 2.4% of 320,000 active; note: nearly all actives have a fitted effect of over 60% in size
#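 Huh7 cells stably carrying NPC1 promoter–luciferase, plated in Opti-MEM with 10% FBS for 2 h, were exposed to compound in DMSO for 24 h at 37 °C; luciferase reagent was added for 10 min and luminescence read.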
# FLuc modulator = qHTS profiling assay for firefly luciferase inhibitor/activator using purifed enzyme and Km concentrations of substrates (counterscreen for miR-21 project); Luciferin 4-monooxygenase (Photinus pyralis), P08659; purified FLuc, Km substrates, luminescence inhibition; Potency, µM (highest dose often 57.5 µM), hits mostly inhibitors; 6.9% of 360,000 active; AID 588342, 2011; note: nearly all actives have a fitted effect of over 55% in size
# Target sequence (P08659 whole entry, looked up): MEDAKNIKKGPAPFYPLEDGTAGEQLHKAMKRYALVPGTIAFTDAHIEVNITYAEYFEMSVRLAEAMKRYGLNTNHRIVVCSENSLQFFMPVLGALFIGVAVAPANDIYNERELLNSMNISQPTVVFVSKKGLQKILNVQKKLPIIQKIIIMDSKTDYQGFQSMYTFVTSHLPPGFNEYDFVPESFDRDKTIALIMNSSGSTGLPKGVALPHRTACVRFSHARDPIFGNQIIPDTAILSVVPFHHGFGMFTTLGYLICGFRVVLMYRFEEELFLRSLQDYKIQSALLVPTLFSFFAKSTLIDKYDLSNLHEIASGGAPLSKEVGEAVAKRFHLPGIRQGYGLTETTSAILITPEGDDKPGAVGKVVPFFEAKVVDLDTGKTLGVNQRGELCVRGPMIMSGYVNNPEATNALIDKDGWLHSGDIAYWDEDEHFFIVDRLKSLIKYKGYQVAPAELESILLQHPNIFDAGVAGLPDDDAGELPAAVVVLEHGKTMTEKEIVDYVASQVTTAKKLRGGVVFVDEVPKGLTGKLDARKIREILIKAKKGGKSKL
#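 Biochemical qHTS of compounds, final roughly 60 µM downward over six points, against 10 nM purified firefly luciferase using Km concentrations of substrates (10 uM D-luciferin, 10 uM ATP) in Tris acetate pH 7.5 buffer; luminescence output.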
# Hits are given with their value; - = inactive; ? = inconclusive; . = no result shown; [ ] = another dose, or the depositor's remark. Calls come from the whole dose curve; as a rule, active = well fitted curve in the direction sought with a large enough effect; inconclusive = small, poorly fitted or top-dose-only effect, or another doubt; inactive = no such curve, though single readings can be large; an effect the other way counts as inactive or inconclusive.
SMILES,Rab9 prom act,SMN2 splice up,ELG1 genotox,NPC1 prom act,FLuc modulator
COc1ccc(C(=O)NCc2ccccc2OC)cc1,-,-,-,-,-
COc1ccc(C2=CC(=O)C[C@H](c3ccc(OC)cc3)C2)cc1,-,.,-,-,-
CCCCC/C=C\C/C=C\C/C=C\C=C\C(=O)CCCC(=O)O,.,-,.,.,.
Cc1cccc2cc(CN(CCCO)C(=O)Nc3ccc(Cl)cc3)c(=O)[nH]c12,-,-,-,-,?
Cc1cccc(NC(=O)/C=C/c2cccs2)n1,2.5µM,3.2µM,?,2.8µM,4.8µM
c1ccc(-n2ncc3c(NC4CCCCCC4)ncnc32)cc1,1.8µM,.,?,1.8µM,2.7µM
COC(=O)/C=C1/S/C(=N/N=C/c2ccco2)NC1=O,-,.,-,-,?
O=C(N/N=C/c1ccccc1O)NC12CC3CC(CC(C3)C1)C2,6.3µM,.,?,?,21µM
COc1cc(/C=N\NC(=O)c2ccc(Cn3nc([N+](=O)[O-])c(Cl)c3C)o2)ccc1O,-,?,-,-,?
O=c1[nH]c(S)nc2sc3c(c12)CCCC3,-,-,-,-,?
C/C(=N/NS(=O)(=O)c1ccc(CC(C)C)cc1)c1ccncc1,-,.,-,-,-
COC(=O)c1ccc(C(=O)NC(=S)Nc2nc3c(s2)CC(C)CC3)cc1 (configuration not stated),-,16µM,-,-,-
C[C@@H](O)[C@H]1C(=O)N2C(C(=O)O)=C(SCCN=CN)C[C@H]12,-,.,.,-,.
O=C(NCCNC(=O)c1ccccc1)c1ccccc1,-,.,-,-,-
Cc1cc(C)n(C(=O)c2cc([N+](=O)[O-])cc([N+](=O)[O-])c2)n1,-,.,-,-,-
C#CCOC(=O)Nc1cccn(Cc2c(Cl)cccc2Cl)c1=O,-,-,-,-,17µM
O=C(CCCc1ccccc1)c1ccccc1,1.4µM,.,?,1.6µM,0.76µM
Cc1ccc(C(=O)Nc2nc(-c3cccnc3)cs2)o1,-,-,-,-,21µM
Cc1cc(C)c2sc(NC(=O)C3=COCCO3)nc2c1,0.447µM,.,?,0.562µM,2.13µM
COc1ccc(-c2nnc(SCC(=O)NCCc3ccccc3)nc2-c2ccc(OC)cc2)cc1,.,.,.,.,-
Cc1ccc(-c2nc(-c3ccccn3)no2)cc1Cl,0.316µM,.,?,0.355µM,0.135µM
CCCC(=O)Nc1ccc(NC(=O)c2ccccc2)nc1,0.282µM,.,?,0.316µM,4.78µM
COc1cccc(/C=C/c2[nH]c(=O)[nH]c(=O)c2[N+](=O)[O-])c1O,-,.,-,-,17µM
O=C(Nc1ccc2nc(-c3cccs3)[nH]c2c1)c1ccco1,?,?,-,-,7.6µM
CCN(CC)CCCNC(=O)c1c(C)oc2ncnc(N3CCOCC3)c12,.,.,.,.,-
SMILES,Rab9 prom act,SMN2 splice up,ELG1 genotox,NPC1 prom act,FLuc modulator
Cc1c(N=Cc2nc3ccccc3n2C)c(=O)n(-c2ccccc2)n1C,-,-,?,-,1.5µM
O=C(Nc1ccc(F)cc1F)c1ccc2c(=O)n3c(nc2c1)CCC3,1.1µM,.,?,1.1µM,11µM
Cc1cc(C)c2nc3sc(C(=O)N4CCOCC4)c(N)c3cc2c1,?,.,1.5µM,2.2µM,0.21µM
COCCN1CCC(CNCc2c(C(=O)N3CCCCC3)nc3c(C)cccn23)C1 (configuration not stated),-,.,-,-,-
O=C(c1cc(-c2ccc(Cl)c(Cl)c2)on1)N1CCCCCC1,2.8µM,.,?,2µM,4.8µM
O=C(NCc1ccccn1)c1ccc(-c2ccccc2)cc1,?,.,?,?,12µM
O=C(CSc1nnc(-c2ccccc2Cl)o1)N1CCCc2ccccc21,.,-,.,.,24µM
CC(=O)Nc1ccc(C(=O)NNC(=O)c2ccc(Cl)cc2)cc1,-,.,-,-,-
O=C(CSCc1ccccc1Cl)Nc1ccc2c(c1)OCCO2,1.58µM,-,?,1.78µM,6.75µM
N/C(=N\N=C\c1ccc2c(c1)OCO2)c1nonc1N,0.32µM,3.5µM,?,0.4µM,0.95µM
COC(=O)C1=C(C)NC(C)=C(C(=O)OC)C1/C=C/c1ccccc1,-,-,16µM,-,-
CC1CCN(c2ccc(NC(=O)c3cccnc3)cc2)CC1,?,28.2µM,-,?,12µM
CCn1cc(SCC(=O)N2CCOCC2)c2ccccc21,?,?,18.4µM,?,?
O=C(CSc1nc2ccccc2c(=O)[nH]1)Nc1ccc(C(=O)O)cc1,-,-,-,-,?
O=C(Nc1ccc2nsnc2c1)c1ccc2c(c1)OCO2,0.45µM,5.6µM,1.2µM,0.63µM,1.3µM
COc1ccc(NC(=O)c2ccccc2NC(=O)CSc2ccccc2)cc1,?,.,-,?,-
O=C(Oc1ccc(F)cc1)c1ccc2c(=O)n3c(nc2c1)CCC3,-,.,-,-,12µM
Oc1cccc2ccc(/C=C/c3ccccc3Cl)nc12,-,.,18µM,?,1.9µM
CCCn1nc2cc(C(=O)NCCc3ccc(C)cc3)ccc2c1OCC,-,-,-,-,-
COc1ccc(/C=C2\CCC(C3CCCC3)C2=O)cc1Cn1cccn1 (configuration not stated),-,-,-,-,?
CCOC(=O)CCCNC(=O)N1CCc2nc(COc3ccccc3)c3c(c2C1)CO[C@@H](C)C3,.,-[9.22 µM],.,.,.
COc1ccc2c(c1)OC/C(=C/c1ccc(OC)c(OC)c1)C2=O,.,-,.,.,.
Cc1cc2ncc(-c3ccccc3)nc2cc1C,0.79µM,5µM,1.6µM,1.3µM,0.6µM
Fc1ccc(N=Cc2ccc[nH]2)cc1,-,.,-,-,-
Oc1ccccc1N=Cc1c(O)ccc2ccccc12,-,.,-,-,13µM
SMILES,Rab9 prom act,SMN2 splice up,ELG1 genotox,NPC1 prom act,FLuc modulator
Clc1ccc2[nH]c3c(NCC4CCCO4)ncnc3c2c1 (configuration not stated),-,.,-,-,?
CCN1CCN(c2ncnc3c2cnn3-c2ccc(Cl)cc2)CC1,1.8µM,.,?,1.6µM,6µM
COc1ccc(-c2ccc3c(N)c(C(=O)Nc4ccc(C)cc4C)sc3n2)cc1OC,.,-,.,.,-
O=S(=O)(c1cccc(C(F)(F)F)c1)N1CCC(Oc2ccc(-n3cnnn3)cc2)CC1,.,-,.,.,-
CCCCn1c(N)c(N(CC)C(=O)c2ccc([N+](=O)[O-])c(C)c2)c(=O)[nH]c1=O,-,.,-,-,-
O=c1[nH]c2ccccc2nc1NCc1ccccc1,-,.,-,-,?
Cc1ccc(-n2cc(CN3CCN(c4ccccn4)CC3)c(-c3ccc(F)cc3)n2)cc1,-,.,-,-,15.1µM
Clc1ccc(-c2noc(CN3CCCC3)n2)cc1,?,?,10µM,?,19µM
COc1ccc(CNC(=O)CCCn2ncn3c(cc4occc43)c2=O)cc1,-,.,-[9.26 µM],-,-

# Compound activity from PubChem.
